Among the data in PMC12136788 are binding signal values, retold here.

First the molecules themselves.
T1: UNK ZnF1-3 (human, UniProt Q9C0B0 31-174)
T1 sequence: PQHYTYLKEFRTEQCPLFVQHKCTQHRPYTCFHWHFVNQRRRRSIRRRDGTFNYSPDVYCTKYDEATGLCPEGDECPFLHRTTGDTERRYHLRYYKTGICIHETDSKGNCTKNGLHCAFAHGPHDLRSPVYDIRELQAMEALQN

B1: chr16:45382771:45382772:-_ENSMUSG00000022661_ENSMUST00000163230|mus_mus|mus_mus_mus_hu_True|38_88 (ssRNA)
RNA: GGGAGUUCUACAGUCCGACGAUCCUGGGUCAUGUUAUAAGACAAAUGGAUAGGGAGGGCAUGCUUCUCAAAAAAUGUGAGCUAUUGUCUAAGACUAACAAUAUUGCUCUAGCUAUAAAAAUAAGUUAAAUGAAUAAGUUAAGACAACAGAGGAUUGAGCAUCA
B2: chr16:45382771:45382772:-_ENSMUSG00000022661_ENSMUST00000163230|mus_mus|mus_mus_mus_hu_True|1_38 (ssRNA)
RNA: B1 RNA with U50C, G137A, U138C, U139A, A140U, A141U, G142A, A143C
B3: chr7:149068622:149068623:-_ENSMUSG00000025139_ENSMUST00000001950|mus_hu|mus_mus_mus_hu_False|68_108 (ssRNA)
RNA: GGGAGUUCUACAGUCCGACGAUCGUGCAGGUACUGAGUGUGGCUUGUGGUCUGUCCUGGGUUAGAGCUGCUGGUAACACGGAACAUACCAUCUAGAACGUUCCAGUCCCGCCUGACACCUUCAUUCCCAAUGGAGAAGAAAUCCAACAGAGGAUUGAGCAUCA
B4: chr2:5814250:5814251:-_ENSMUSG00000025816_ENSMUST00000102981|mus_hu|mus_mus_mus_hu_True|58_58 (ssRNA)
RNA: GGGAGUUCUACAGUCCGACGAUCUUCCUUUCCGGUUUCUGAAUUUCUGGUAGAACUGCACAGAAUGGUUUGAUAACUUCUAAAAACUUGAUGCCCAUGGCUGCUGCUGGGGAGGCCCAGGGGGAAACCGCGGCCUCGGCGCUGCAACAGAGGAUUGAGCAUCA
B5: 97007495_97007615_238_CDS_ENSG00000121152_ENST00000240423|human|control|control (ssRNA)
RNA: GGGAGUUCUACAGUCCGACGAUCCAAUAAGCGAGGUGAGUCAGUGCUGAACUGCAGAUCAAAGACCCUCGAGCGCCUCCGCUGCAGCCGCUCCUUCUCAUCGUCAUUCUGAGGAAAGUCUUCGAGGACUGGGGUGCCAGGAAUCAACAGAGGAUUGAGCAUCA
B6: 96635784_96638769_164_5pUTR_ENSMUSG00000020876_ENSMUST00000107661|mouse|control|control (ssRNA)
RNA: GGGAGUUCUACAGUCCGACGAUCCCACAAGCCCAUGGGAAGGGCACAUAGGUGUUCGAGGAAGCUCUUCCGCCUGACAGAAAACCUGUCCCGUCCAUCAAGCAGCUGUUCUCAUUUUUCAGUCGGUAACCCACUCCUUUCACCCAACAGAGGAUUGAGCAUCA
B7: chr12:39756943:39756944:-_ENSG00000139116_ENST00000544797|hu_mus|hu_hu_hu_mus_False|28_68 (ssRNA)
RNA: GGGAGUUCUACAGUCCGACGAUCGGUUUGGCUGUUACCCCCAAGGGAAUCCUGCAAGAGUCUUGUCAGCUUGGAAUCUCUGUAAGGGACAUGGGUGGCUCUCUUGCUCUUGUCUCCCAAGGCGCUGAUUACAUUCCCAAGAGCCAACAGAGGAUUGAGCAUCA
B8: chr16:45382771:45382772:-_ENSMUSG00000022661_ENSMUST00000163230|mus_mus|mus_mus_mus_hu_True|18_38 (ssRNA)
RNA: B1 RNA with U50C, A117U, U121A, A123U, G124A, U125A, U126G
B9: chr16:45382771:45382772:-_ENSMUSG00000022661_ENSMUST00000163230|mus_mus|mus_mus_mus_hu_True|38_38 (ssRNA)
RNA: B1 RNA with U50C
B10: chr16:45382771:45382772:-_ENSMUSG00000022661_ENSMUST00000163230|mus_mus|mus_mus_mus_hu_True|38_78 (ssRNA)
RNA: B1 RNA with U50C, G57A, C66U
B11: chr4:76721835:76721836:+_ENSG00000138768_ENST00000264904|hu_mus|hu_hu_hu_mus_True|18_28 (ssRNA)
RNA: GGGAGUUCUACAGUCCGACGAUCGUUUGGCUGGGGUUUCUGAGACGCUCUGGAAUAUAACUCAUGUUUGCUAAUAAAUCCUAGUUUCUCUAUGAAAUUCUCUUUGCAAUCCUCUUCUCAAUCAGUUUGCUUUAGUUUCUCUUUCAACAGAGGAUUGAGCAUCA
B12: chr19:16212804:16212805:+_ENSG00000167460_ENST00000300933|hu_mus|hu_hu_hu_mus_False|38_98 (ssRNA)
RNA: GGGAGUUCUACAGUCCGACGAUCAACAAUUCUGGAGAAGAACAUCAAUGUAACAUGGAACAGCAUUAAAGCUCAGUCAGAAGGCACAUGGGCAACAAUGACUAUUUCAGCAUUCUCGCUUGGAAUGCUUAAAGACAAUCUGUUCAACAGAGGAUUGAGCAUCA
B13: chr16:45382771:45382772:-_ENSMUSG00000022661_ENSMUST00000163230|mus_mus|mus_mus_mus_hu_True|38_48 (ssRNA)
RNA: B1 RNA with U50C, U87A
B14: chr4:76721835:76721836:+_ENSG00000138768_ENST00000264904|hu_mus|hu_hu_hu_mus_True|8_28 (ssRNA)
RNA: GGGAGUUCUACAGUCCGACGAUCGUUUGGCUGGGGUUUCUGAGACGCUCUGGAAUAUAACUCAUGUUUGCUAAUAAAUCCUAGUUUCUCUAUGAAAUUCUCUUUGCAAUCCUCUUCCUCUAUUAGUGUUUUAGCUUUCUCUUUCAACAGAGGAUUGAGCAUCA

Substitutions are numbered along the chain they refer to. In all, about 24,000 sequences were measured (“enrichment r”: median about 0.99, highest 2% from about 3.7 on). The list comes from a sample in which the highest values are over-represented; it also holds similar and randomly drawn sequences.

The target of this test is T1, UNK ZnF1-3. The experiment in a line: nsRBNS (natural sequence RNA bind-n-seq); RBNS binding buffer (assumed for nsRBNS): 25 mM Tris pH 7.5, 150 mM KCl, 3 mM MgCl2, 0.01% Triton X-100, 500 ug/ml BSA, 20 U/ml SUPERase-In, 4 C; UNK is unkempt and MSI1 is Musashi-1; names of the RNAs are library labels; protein concentration not given here; high values mean tight binding.
The molecule B1 showed a binding signal of 7.9 enrichment R.
As for B2, the figure is 6.59 enrichment R; as for B3, 0.783 enrichment R; as for B4, 1.21 enrichment R.
As for B5, the figure is 1.1 enrichment R; as for B6, 1.14 enrichment R.
As for B7, the figure is 0.792 enrichment R.
For B8, the binding signal turned out to be 10.5 enrichment R.
As for B9, the figure is 16.7 enrichment R; as for B10, 13.9 enrichment R; as for B11, 0.475 enrichment R.
To B12 belongs 1.15 enrichment R.
To B13 belongs 8.11 enrichment R; to B14, 0.588 enrichment R.
